Bioassay records (PubChem)
Mtb FBA inh – inhibits M. tuberculosis FBA enzyme; P9WQA3; purified M. tuberculosis FBA, fluorescence read-out; inhibition, % at 1 µM; actives 2.3% (n = 360,000); AID 588726;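 further: 0% = vehicle and 100% = reference inhibitor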
Target sequence (P9WQA3 whole entry, looked up): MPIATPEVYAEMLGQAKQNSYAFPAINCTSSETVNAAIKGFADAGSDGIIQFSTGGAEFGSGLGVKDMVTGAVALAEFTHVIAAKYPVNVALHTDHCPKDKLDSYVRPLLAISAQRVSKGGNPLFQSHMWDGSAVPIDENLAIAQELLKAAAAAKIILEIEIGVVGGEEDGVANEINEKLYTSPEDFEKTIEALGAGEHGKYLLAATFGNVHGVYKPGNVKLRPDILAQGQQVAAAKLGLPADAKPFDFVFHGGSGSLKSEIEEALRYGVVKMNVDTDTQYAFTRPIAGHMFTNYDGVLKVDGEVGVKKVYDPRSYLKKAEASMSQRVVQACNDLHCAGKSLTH
Mtb UGM inh – blocks M. tuberculosis UGM enzyme; purified UGM, fluorescence polarization probe displacement; inhibition, % at 10 µM; actives 0.06% (n = 320,000); in the data active means inhibition above about 10%, passing the limit was not always enough
GDH-TPI counter-1 – inhibits GDH-TPI coupling enzymes, artifact for Mtb FBA screen | GDH-TPI coupled enzyme counterscreen, NADH absorbance | inhibition, % at 4.8 µM | actives 1.2% (n = 360,000) | AID 588335; in the data active means inhibition above about 30%;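 further: 0% = DMSO wells and 100% = wells lacking the enzyme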
Rv3671c protease – inhibits the M. tuberculosis serine protease Rv3671c | actives 0.048% (n = 320,000) | inhibition, % at 5.96 µM | AID 2606 | P9WHR9; in the data active means inhibition above about 38%;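 further: extracellular domain of Rv3671c used as enzyme; 0% = enzyme with DMSO and 100% = no enzyme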
Mtb betalactam – beta-lactam sensitization of Mtb H37Rv; inhibition, % at 25 µM; M. tuberculosis H37Rv growth with meropenem, percent inhibition; actives 0.27% (n = 330,000); call rule not given here;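 further: growth measured after seven days incubation then overnight dye step; 0% = bacteria only wells and 100% = bacteria with antibiotic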
Mtb FBA confirm – Mtb FBA inhibition, confirmed | shares compounds with Mtb FBA inh | purified M. tuberculosis FBA, fluorescence read-out | inhibition, % at 1 µM | actives 78% (n = 5,600) | AID 651616;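 further: 0% = vehicle wells and 100% = reference inhibitor wells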
GDH-TPI counter-2 – GDH-TPI inhibition counter-screen for FBA inhibitors | actives 81% (n = 5,600) | GDH-TPI coupled enzyme counterscreen, fluorescence | inhibition, % at 1 µM | shares compounds with Mtb FBA inh; in the data active means inhibition above about 10%
An asterisk follows results filed as active. Shown are actives, neighbours in structure and some others; about 3.5% of the full set was active somewhere. Unless noted, no stated cut-off is given here; in the data, active means inhibition above about 27%; inactive means the rest.

For COc1ccc(-c2c(C#Cc3ccsc3)c3cc(-c4ccc5cc[nH]c5c4)ccc3n2C)cc1 the results were Mtb FBA inh 4, Mtb UGM inh -1, GDH-TPI counter-1 17, Rv3671c protease 3 and Mtb betalactam -1.
Cn1c(=O)c2cc(NC(=S)NCc3ccccc3F)ccc2n1Cc1cccc(C(F)(F)F)c1 was read as Mtb FBA inh 21 and GDH-TPI counter-1 6.
COc1cccc(NC(=S)Nc2cccc3ccccc23)c1 was read as Mtb FBA inh 21, Mtb UGM inh 1, GDH-TPI counter-1 -2, Rv3671c protease -10 and Mtb betalactam 22.
For CN(C(=O)c1cccc(NC(=O)C2CCN(C(=O)OC(C)(C)C)CC2)c1)C1CCCCC1 the results were Mtb FBA inh 1, Mtb UGM inh -1, GDH-TPI counter-1 -1, Rv3671c protease 2 and Mtb betalactam 1.
Screening CCCN(CCC)CCCNC(=O)c1cn(CCOC)c(=O)c2c1c1ccccc1n2C returned Mtb FBA inh 32*, Mtb UGM inh -2, GDH-TPI counter-1 20, Rv3671c protease -7, Mtb FBA confirm 118* and GDH-TPI counter-2 90*.
Screening Cc1ccc(C2(C(F)(F)F)NC(=O)N3N=C4CCCCCN4C3=C2C#N)cc1 (stereo not given) returned Mtb FBA inh 1, Mtb UGM inh 3, GDH-TPI counter-1 -2, Rv3671c protease -7 and Mtb betalactam -4.
CCN(C(=O)c1cc(S(=O)(=O)N2CCCCC2)c[nH]1)c1ccc(OC)cc1 was read as Mtb FBA inh 2, Mtb UGM inh 2, GDH-TPI counter-1 4, Rv3671c protease -11 and Mtb betalactam -3.
For COc1ccc(-c2ccc(C(=O)NCC3CC3)c3occc23)c(C)c1 the results were Mtb FBA inh 57*, GDH-TPI counter-1 -1, Mtb FBA confirm 46* and GDH-TPI counter-2 33*.
Screening CCOC(=O)c1cc2c(=O)[nH]ccc2nc1C(F)(F)F returned Mtb FBA inh 24, Mtb UGM inh -3, GDH-TPI counter-1 4, Rv3671c protease -3 and Mtb betalactam -9.
CCN(CC)C(=O)CN1C(=O)c2cccc3cccc(c23)C1=O was read as Mtb FBA inh 38*, Mtb UGM inh 0, GDH-TPI counter-1 6, Rv3671c protease -8, Mtb betalactam -1, Mtb FBA confirm 130* and GDH-TPI counter-2 88*.
O=C(Nc1cccc(NC(=O)c2ccc(Cl)cc2Cl)c1)c1cccnc1 was read as Mtb FBA inh -2, Mtb UGM inh 0, GDH-TPI counter-1 1, Rv3671c protease -4 and Mtb betalactam 1.
`CCN(CC)c1ccc(/C=N/NC(=O)CNC(=O)c2ccc3c(c2)OCCO3)cc1` gave Mtb FBA inh 47*, Mtb UGM inh 4, GDH-TPI counter-1 42*, Rv3671c protease -2, Mtb betalactam 5, Mtb FBA confirm 54* and GDH-TPI counter-2 47*.
`COc1cc(OC)c(NC(=O)c2cncn2-c2ccc(F)cc2)cc1Cl` gave Mtb FBA inh -5, Mtb UGM inh 2, GDH-TPI counter-1 -1, Rv3671c protease -11 and Mtb betalactam -3.
Screening CCOC(=O)c1cc(-c2ccc(Cl)cc2)nc2c1c(=O)[nH]c(=O)n2CCOC returned Mtb FBA inh 53*, Mtb UGM inh 2, GDH-TPI counter-1 7, Rv3671c protease 7, Mtb betalactam -5, Mtb FBA confirm 68* and GDH-TPI counter-2 46*.
CCOc1cc(S(=O)(=O)NCc2cccnc2)c(C)cc1C was read as Mtb FBA inh 4, Mtb UGM inh -1, GDH-TPI counter-1 -7, Rv3671c protease 4 and Mtb betalactam -5.
COc1nc(NC(=O)c2ccc(F)cc2)nc(OC)c1-c1ccccc1 was read as Mtb FBA inh 2, Mtb UGM inh 1, GDH-TPI counter-1 -4, Rv3671c protease -2 and Mtb betalactam 8.
`O=S1(=O)N=C(N(CCO)/N=C/c2ccc(Cl)cc2)c2ccccc21` gave Mtb FBA inh -4, Mtb UGM inh 1, GDH-TPI counter-1 15, Rv3671c protease -1 and Mtb betalactam 1.
For CCn1cc(C2C(C(=O)Nc3ccc(Br)cn3)=C(C)NC3=C2C(=O)CCC3)c(C)n1 (stereo not given) the results were Mtb FBA inh 33*, Mtb UGM inh 2, GDH-TPI counter-1 13, Rv3671c protease -7, Mtb betalactam -12, Mtb FBA confirm 132* and GDH-TPI counter-2 94*.
Screening COc1ccc(/C=N/Nc2nc3ccccc3[nH]2)cc1OC returned Mtb FBA inh -2, Mtb UGM inh -1, GDH-TPI counter-1 29, Rv3671c protease 16 and Mtb betalactam 0.
Screening Cc1ccc2nc(-c3ccc(C#N)cc3)c(Cc3cccc(Cl)c3)n2c1 returned Mtb FBA inh 41*, Mtb FBA confirm 35* and GDH-TPI counter-2 35*.
For CNC(=O)/C(C#N)=C/c1c(N2CCCCCC2)nc2c(C)cccn2c1=O the results were Mtb FBA inh 28*, Mtb UGM inh -1, GDH-TPI counter-1 7, Rv3671c protease 0, Mtb betalactam 3, Mtb FBA confirm active and GDH-TPI counter-2 184*.
Screening Cc1cc2[nH]c(=O)c(=O)[nH]c2cc1S(=O)(=O)NC1CCC(C)CC1 (stereo not given) returned Mtb FBA inh 29*, Mtb UGM inh -1, GDH-TPI counter-1 14, Rv3671c protease -12, Mtb betalactam 3, Mtb FBA confirm 191* and GDH-TPI counter-2 188*.
Screening CC(C)(C)c1cc(NCCCn2ccnc2)n2ncc(-c3ccc(Cl)cc3)c2n1 returned Mtb FBA inh 61*, Mtb UGM inh 2, GDH-TPI counter-1 14, Rv3671c protease 8, Mtb betalactam 99, Mtb FBA confirm 60* and GDH-TPI counter-2 41*.
CCCC(=O)N1CCN(c2nc(CC(C)C)c3c(c2C#N)CCC3)CC1 was read as Mtb FBA inh 32*, Mtb UGM inh 1, GDH-TPI counter-1 9, Rv3671c protease 6, Mtb betalactam 35, Mtb FBA confirm 159* and GDH-TPI counter-2 120*.
COC(=O)c1c(-c2ccc(OC)cc2)sc2cc3c(cc12)OCO3 was read as Mtb FBA inh 32*, Mtb UGM inh 1, GDH-TPI counter-1 8, Rv3671c protease -2, Mtb betalactam 6, Mtb FBA confirm 72* and GDH-TPI counter-2 77*.
CCN(CCO)C(=O)c1ccc2nc(Cc3ccc(OC)cc3)oc2c1 was read as Mtb FBA inh 4, Mtb UGM inh 1, GDH-TPI counter-1 -2, Rv3671c protease -5 and Mtb betalactam 4.
COc1cccc(/C=N/Nc2cc(Cl)nc(C)n2)c1O was read as Mtb FBA inh 5, Mtb UGM inh -3, GDH-TPI counter-1 8, Rv3671c protease -2 and Mtb betalactam 97.
For Nn1c(=O)[nH]c2c([nH]c3ccccc32)c1=O the results were Mtb FBA inh 27*, Mtb UGM inh -1, GDH-TPI counter-1 -12, Rv3671c protease 1, Mtb betalactam -4, Mtb FBA confirm 107* and GDH-TPI counter-2 86*.
